FMDV inh: antivirals against foot and mouth disease virus; 410,000 tested, 1.2% active; Potency, µM (doses to about 57.9 µM), inactives show top-dose activity change, negative = inhibition, most hits filed as inhibitors; AID 1159524; FMDV antiviral cell-based qHTS; calls by dose curve; tested in HEK293T cells; further: read-out not given here; potency means the concentration at half of the fitted maximal effect; nearly all actives have a fitted effect of over 45% in size
HCV inhibitor: inhibitors of hepatitis C virus infection; AID 651820; Huh7.5.1 HCVcc-Cre infection, luciferase reporter, 44 h; Potency, µM (top dose mostly 41.8 µM), inactives show at the top dose activity change, negative = inhibition, usual class: inhibitors; 340,000 tested, 3.4% active; active means well fitted inhibition curve with a large enough effect; inconclusive means small, poorly fitted or top-dose-only effect, or another doubt; inactive means no such curve, though single readings can be large or run the other way; further: potency means the concentration at half of the fitted maximal effect
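Reporter virus HCVcc-Cre (~0.5 moi) infects cells exposed to compound; seeding density 1,000 cells/well with 4 h settling beforehand. Luminescence, 15 sec read, taken 44 h post-infection following a 15 min RT substrate incubation.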
HCMV inh: blocks human cytomegalovirus replication. HFF cells, HCMV-luciferase reporter, 72 h; active compounds read low. activity change, negative = inhibition, % at 57.5 µM. 410,000 tested, 4.5% active. AID 1259415; in the data active means activity change below about -60%; inconclusive means no clear call, values can overlap the other calls; inactive means above about -39%
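Compounds were evaluated in HFFs infected with an HCMV luciferase reporter virus (MOI 1 PFU/cell). Luciferase in lysates collected 72 h post infection served as the replication measure.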
Marburg entry inh: inhibitors of Marburg virus binding or cell entry. Marburg virus pseudotyped entry inhibition, cell reporter. Potency, µM (titrated, usually from 37.8 µM), inactives show at the top dose activity change, negative = inhibition, hits mostly inhibitors. 300,000 tested, 1.8% active; calls by dose curve; tested in HEK293 cells; further: potency means the concentration at half of the fitted maximal effect
LASV entry inh: blocks Lassa virus binding to or entry into cells | Lassa virus pseudotype entry inhibition, cell reporter | Potency, µM (doses to about 37.9 µM), without a hit: at the top dose activity change, negative = inhibition, usual class: inhibitors | 300,000 tested, 1.2% active | AID 540256; calls by dose curve; tested in HEK293 cells; further: potency means the concentration at half of the fitted maximal effect; nearly all actives have a fitted effect of over 50% in size
An asterisk follows results filed as active; ? = inconclusive; . = not tested or not shown; ! = a repeat was not active; [ ] = another dose, or the depositor's remark. Only some compounds are listed: those with a hit (about 7.9% of all), similar ones and a draw of the others. On the % scale 0 is the no-effect control and ±100 the full control effect.

SMILES	FMDV inh	HCV inhibitor	HCMV inh	Marburg entry inh	LASV entry inh
CC1=NN(Cc2cc(C(C)(C)C)c(O)c(C(C)(C)C)c2)C(=O)C1	3%	-6%	?	.	.
CCOc1cccc(NC(=O)C2CC(=O)N(C)C(=Nc3cccc(OC)c3)S2)c1 (stereo not drawn)	?	.	-2	.	?
Cc1cc(C(=O)CSc2nc3ccccc3[nH]2)c(C)n1CC1CCCO1 (stereo not drawn)	11µM*	1.4µM*	-99*	?	7.9µM*
O=C(CSc1ncn[nH]1)Nc1ccc([N+](=O)[O-])cc1Br	-3%	-22%	-65*	?	?
COC(=O)c1c(C)[nH]c(C(=O)OCc2csc(CC(=O)Nc3ccccc3C)n2)c1C	-24%	?	11	10µM*	-7%
CCCc1cc(C(=O)Nc2c(C)nn(Cc3c(Cl)cccc3Cl)c2C)no1	-15%	.	-30	?	4µM*
COCCn1c(=O)c(-c2cc(F)cc(F)c2)nc2cnc(Oc3cccc(Cl)c3)nc21	-17%	.	.	.	.
O=C1N/C(=C/c2ccc(Br)s2)C(=O)N1c1ccccc1	9%	-2%	-62*	?	?
Cc1cccc(-c2nc3cc(NC(=O)C4CCCO4)ccc3o2)c1 (stereo not drawn)	-44%	-21%	-31	7.1µM*	7.9µM*
COc1ccc(CNc2cc(C)nc3ncnn23)c(OC)c1	?	?	-81*	?	-19%
CCOc1cc(C=O)ccc1O	-11%	12%	20	.	.
COc1ccc(-c2noc(N3CCC(C(=O)Nc4cccc(OC)c4)CC3)n2)cc1	-22%	22µM*	-30	.	.
O=C(Nc1c(-c2ccccc2)nc2ccccn12)c1ccccc1F	-9%	6%	-64*!	?	-9%[46.1 µM]
CCOc1ccc(OCc2cccc(C(=O)O)c2)cc1	0.89µM*	0%	1	?	?
COc1ccc(-c2csc3ncnc(NCCO)c23)cc1	?	?	-87*	.	.
Cc1c(C(=O)N2CCCC2)sc2ncnc(NCCN(C)C)c12	-12%	.	.	.	.
C[C@H](NC(=O)CNC(=O)[C@@H](NC(=O)[C@H](Cc1ccccc1)NC(=O)CNC(=O)CNC(=O)[C@@H](N)Cc1ccccc1)[C@@H](C)O)C(=O)N[C@@H](CCCN=C(N)N)C(=O)N[C@@H](CCCCN)C(=O)N[C@@H](CO)C(=O)N[C@@H](C)C(=O)N[C@@H](CCCN=C(N)N)C(=O)N[C@H](CN)CCCCN	3%[6.7 µM]	.	.	.	.
N#Cc1cccc(NC(=O)c2ccccc2C(=O)O)c1	14%	-8%	18	22%	-14%
COCCN(C(=O)CCC(=O)Nc1nccs1)C(C(=O)NC(C)(C)C)c1ccc(C)cc1 (stereo not drawn)	-11%	9%	-74*	-5%[46.1 µM]	-7%
CCS(=O)(=O)CCSc1nc(-c2ccc(Br)cc2)cc(-c2ccccc2)c1C#N	-25%	.	16	.	16%[46.1 µM]
Nc1ccc(-c2nc3ccc(N)cc3s2)cc1	-76%	?	-2	11µM*	?
CCc1c(C)nc2ncnn2c1N1CCCC(C(=O)Nc2cc(F)ccc2C)C1 (stereo not drawn)	35µM*	-30%	-35	?	-8%
C/C=C(\C)C(=O)OC1c2c(ccc3ccc(=O)oc23)OC(C)(C)C1OC(C)=O (stereo not drawn)	-12%	-9%	-32	-22%	-3%
COc1ccc(OC)c(-c2cc(-c3cccnc3)nc(N)c2C#N)c1	?	?	110	1.4µM*	?
CCCCSc1ncnc2c1c(-c1ccccc1)cn2-c1cccc(F)c1	5%	.	-4	?	24%[46.1 µM]
SMILES	FMDV inh	HCV inhibitor	HCMV inh	Marburg entry inh	LASV entry inh
COc1cccc(-c2nc(CS(=O)(=O)CC(=O)Nc3ccc(C)c(Cl)c3)c(C)o2)c1	-17%	.	-1	?	2%[46.1 µM]
C(=N\Nc1ncnc2sc3c(c12)CCC3)/c1cccs1	.	.	-102*	-7%	.
Cc1ccn2c(=O)cc(CSc3nnc(NC(=O)c4ccccc4Cl)s3)nc2c1	11%	.	-21	.	-8%[46.1 µM]
Cc1nc2cc(NC(=O)[C@@H]3C[C@@H](Sc4ccccn4)CN3Cc3ccccc3)ccc2s1	21%	.	.	.	.
CC1=C(C(=O)Nc2ccc(C)cc2Cl)C2(CCCCC2)OC1=O	-25%	.	2	-16%[46.1 µM]	-20%[46.1 µM]
Cc1ccc(NC(=O)Cn2cc(C(=O)c3cccs3)c3ccccc32)cc1C	-7%	.	?	11µM*	?
COc1ccc(CNS(=O)(=O)c2ccc(C3CNC(=O)C3)cc2)cc1 (stereo not drawn)	.	3.2µM*	35	4%	-5%
O=S1(=O)c2ccccc2N(Cc2cccc(C(F)(F)F)c2)c2ccccc21	?	.	-15	.	-25%[46.1 µM]
O=C(Nc1cccc(Cl)c1)Nc1ccc2nccnc2c1	8%	?	-77*	.	.
O=C(NCCc1cn2ccccc2n1)c1cc(COc2ccc3ncccc3c2)on1	11µM*	2.5µM*	-76*	5.6µM*	-23%
Cc1coc2c1c(C)cc1oc(=O)cc(C)c12	0%	.	-12	-8%[46.1 µM]	19%[46.1 µM]
Cc1ccccc1C(=O)N1CCN(c2ccc([N+](=O)[O-])c(NCc3ccco3)c2)CC1	-13%	13µM*	-27	?	-10%
O=C(CCCC(=O)c1ccc(F)cc1)c1ccc(F)cc1	55%	0%	-80*	?	?
COC(=O)Nc1ccc(S(=O)(=O)N2CCC(Cc3ccccc3)CC2)cc1	-25%	-20%	-6	?	21µM*
Cn1cc(-c2cc3n(n2)CCC(=O)N3CC(=O)O)c2ccccc21	16%	.	-15	27%[46.1 µM]	16%[46.1 µM]
CCCC(=O)NC(NC(=S)Nc1ccc(S(N)(=O)=O)cc1)C(Cl)(Cl)Cl (stereo not drawn)	-10%	6%	0	4%	5%
Nn1cc(-c2ccccc2)nc1SCC(=O)Nc1ccc2c(c1)OCO2	23%	-8%	-100*	10%	1%
COc1ccc(-c2nc3cc(C)ccc3cc2CN(C(=O)c2ccc(C)s2)C2CC2)cc1OC	-14%	.	.	.	.
COc1cccc(N2C(=O)C(O)=C(C(C)=O)[C@@H]2c2ccc(OC)c(OC)c2)c1	.	.	.	7%	.
Clc1nc(-c2cccnc2)nc2scc(-c3ccccc3)c12	14%	?	?	-3%	-1%
Cc1cc(C(=O)OCC(=O)Nc2cc(S(=O)(=O)N(C)C)ccc2Cl)c2ccccc2n1	-21%	12%	28	13%	-24%
Cc1ccc(CSc2ncn(-c3ccccc3)n2)cc1	44%	12%	20	-9%	?
CCCCCCCCCCCC(=O)NC(Cc1ccc(OC)c([N+](=O)[O-])c1)C(=O)O (stereo not drawn)	-29%	24%	27	1%[46.1 µM]	-21%
N#C/C(=C/c1ccc(N2CCCCCC2)o1)c1cccc(F)c1	-46%	?	-81*	?	3%
